From PubChem BioAssay
Values joined by “and” are separate entries in the source; they are usually repeats but may differ in a detail not shown here. Equal values may be shown once. Active and inactive are the calls of the source.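 Rule for the calls, unless noted: active = compound raises GLP1 secretion from the human gut endocrine cells, with no numeric limit stated; inactive = the rest.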

Experiments:
[1] = Wnt pathway potentiators raising nuclear beta-catenin – imaging, WNT3A-conditioned medium, mouse C2C12, NPC library, primary screen (AID 1117326; in the data active = nuclear beta-catenin stimulation mostly above about 4.2%, no sharp cut-off; inactive = mostly below about 10%); conditions: stronger effect = higher value
[2] = stimulators of insulin release from INS-1E, primary screen, cell-based, 5 mM glucose, NPC library (AID 1117329;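 active = compound raises insulin release from rat beta cells at 5 mM glucose, no numeric limit stated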); conditions: rat INS-1E insulin secretion, at 10 µM, stronger effect = higher value
[3] = growth inhibition of GSK3B-pretreated HCT116 cells – cell-based, CellTiter-Glo, 0.2 to 20 µM (AID 1117336;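 active = compounds lowering colon cancer cell viability after pretreatment blocking the GSK3B kinase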); conditions: HCT116 viability after GSK3B inhibitor, at 20 µM, stronger effect = higher value
[4] = inhibition of endothelial tube formation, primary screen, imaging, VEGF stimulated, CD31 staining, tube area, NPC library (AID 1117340;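 active = compound that reduces growth-factor-driven endothelial tube area in a mixed cell culture, no cutoff stated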); conditions: VEGF-stimulated ADSC/ECFC co-culture, at 10 µM, stronger effect = higher value
[5] = GLP1 release stimulators, primary, NCI-H716, NPC library (AID 1117341); conditions: NCI-H716 cells, at 10 µM, stronger effect = higher value
[6] = HCT116 colon cancer cell growth inhibition, primary screen, CellTiter-Glo luminescence, NPC library (AID 1117342;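 active = compounds that lower survival of HCT116 colon cancer cells in the luminescence readout, no numeric limit stated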); conditions: at 20 µM (top of the series)
[7] = reduced SW480 viability measured with CellTiter-Glo, NPC library, primary (AID 1117343;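 active = compounds that lower viability of the colon cancer cells in the luminescence readout, with no numeric limit stated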); conditions: CellTiter-Glo luminescence; at 20 µM (top of the series)
[8] = NPC library primary testing for decreased DLD-1 cell viability via CellTiter-Glo (AID 1117346;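 active = compounds that lower survival of DLD-1 colon cancer cells in the luminescence readout, no cutoff given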); conditions: DLD-1 viability, CellTiter-Glo luminescence; at 20 µM (top of the series)
[9] = yeast 75Q aggregation reduction – 75Q-TubU reporter (AID 1593); conditions: Yeast 75Q polyglutamine aggregation reporter
[10] = blockers of cytochrome c efflux from mitochondria – biochemical, purified mitochondria (AID 1603); conditions: stronger effect = lower value;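 note: mouse liver mitochondria challenged with calcium chloride; signal normalized to the plate average as 100%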
[11] = polyglutamine aggregate formation blockers (AID 1604); conditions: polyglutamine-induced protein aggregation inhibition assay; stronger effect = higher value; tested at 2.5 µM
[12] = target: 6-phosphogluconate dehydrogenase, decarboxylating (Homo sapiens) (UniProt P52209); assay: inhibition of human phosphogluconate dehydrogenase – biochemical, recombinant enzyme, NADPH absorbance, primary screen (AID 1159550;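 active = at least 20% inhibition of 6-phosphogluconate dehydrogenase activity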); conditions: recombinant 6PGD, NADPH absorbance 341 nm; at 10 µM; stronger effect = higher value
Chain of 6-phosphogluconate dehydrogenase, decarboxylating (Homo sapiens) (P52209 whole entry, looked up): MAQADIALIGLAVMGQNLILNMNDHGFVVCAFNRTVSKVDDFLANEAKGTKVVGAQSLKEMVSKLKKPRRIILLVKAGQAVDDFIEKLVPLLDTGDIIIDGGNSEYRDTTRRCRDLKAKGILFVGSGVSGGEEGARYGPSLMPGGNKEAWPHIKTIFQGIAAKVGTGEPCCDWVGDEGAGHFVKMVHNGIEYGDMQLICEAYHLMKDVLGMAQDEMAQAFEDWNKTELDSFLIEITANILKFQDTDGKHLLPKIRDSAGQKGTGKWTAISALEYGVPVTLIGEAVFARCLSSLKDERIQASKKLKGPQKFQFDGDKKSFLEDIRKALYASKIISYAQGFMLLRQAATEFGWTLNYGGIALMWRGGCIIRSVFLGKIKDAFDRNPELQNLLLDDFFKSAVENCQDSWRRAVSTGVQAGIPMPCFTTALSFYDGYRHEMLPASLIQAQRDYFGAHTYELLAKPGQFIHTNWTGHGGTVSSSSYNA

[13] = EMT-state selective cytotoxicity in co-culture – imaging, PC-3E GFP, TEM4-18 mCherry, primary screen (AID 1345086;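 active = compounds killing one labelled cell type while sparing the other, by normalised counts and ratio limits, not self-fluorescent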;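 for all read-outs here: cells exposed to compound for 72 h before imaging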;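 for red/green cell ratio (normalised): normalised mesenchymal count divided by normalised epithelial count so high means epithelial killing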); conditions: PC-3E GFP / TEM4-18 mCherry co-culture, imaging cell counts, at 1 µM; for red/green cell ratio (normalised): actives lie on both sides
[14] = tested on: Aerobactin synthetase IucA (Klebsiella pneumoniae hvKP1); assay: IucA enzyme inhibition, primary screen, biochemical, Spectrum library (AID 1346200; call rule not given here;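 note: 100% = wells without compound and 0% = wells lacking enzyme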); conditions: malachite green pyrophosphate, A620, at 8 µM, stronger effect = lower value
[15] = MELAS cybrid and Rieske KO viability enhancers – cell-based, MELAS cybrids, Rieske KO mouse fibroblasts, CellTiter-Glo, primary screen (AID 1508586;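 active = mean z-score across replicates of 1.96 or higher in either the MELAS or the Rieske mutant cell line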;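 note: z relative to plate mean and SD of compound and empty wells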); conditions: low glucose
[16] = target: NAD(+) hydrolase SARM1 (Homo sapiens) (UniProt Q6SZW1); assay: blocking NAD cleavage by SARM1 SAM-TIR – cell lysate, NAD-Glo luminescence (AID 1508614;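 active = compound whose remaining NAD level is above about 45 nM, limit read from the data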;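 note: higher remaining NAD means stronger inhibition of SARM1 NADase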); conditions: SAM-TIR HEK293T lysate NADase, at 1 µM, stronger effect = higher value
Chain of NAD(+) hydrolase SARM1 (Homo sapiens) (Q6SZW1 whole entry, looked up, the tested form may be a part): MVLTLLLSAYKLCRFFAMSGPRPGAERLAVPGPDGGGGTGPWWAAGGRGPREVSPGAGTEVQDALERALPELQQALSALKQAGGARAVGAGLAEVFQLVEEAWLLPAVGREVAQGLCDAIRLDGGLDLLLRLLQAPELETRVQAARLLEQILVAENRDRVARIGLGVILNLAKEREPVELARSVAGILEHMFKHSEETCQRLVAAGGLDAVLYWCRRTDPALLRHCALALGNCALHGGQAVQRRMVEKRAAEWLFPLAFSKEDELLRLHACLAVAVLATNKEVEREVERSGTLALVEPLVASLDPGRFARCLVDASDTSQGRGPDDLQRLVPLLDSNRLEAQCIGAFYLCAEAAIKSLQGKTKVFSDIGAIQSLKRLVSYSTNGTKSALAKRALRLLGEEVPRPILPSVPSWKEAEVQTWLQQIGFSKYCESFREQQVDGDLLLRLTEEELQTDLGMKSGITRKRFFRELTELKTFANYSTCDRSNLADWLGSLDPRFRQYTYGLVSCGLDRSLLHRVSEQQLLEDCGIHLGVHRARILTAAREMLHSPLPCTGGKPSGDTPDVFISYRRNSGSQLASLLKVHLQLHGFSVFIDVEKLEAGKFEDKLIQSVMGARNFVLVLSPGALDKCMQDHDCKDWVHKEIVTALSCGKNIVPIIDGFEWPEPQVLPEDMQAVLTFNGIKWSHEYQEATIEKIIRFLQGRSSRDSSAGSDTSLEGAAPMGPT

[17] = target: Mitogen-activated protein kinase 7 (Homo sapiens) (UniProt Q13164); assay: Gal4-ERK5 driven luciferase induction – cell-based, HTS, primary screen (AID 1508626;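 active = luciferase signal above three times the same-plate solvent-only control wells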;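 note: luciferase driven by Gal4-ERK5 fusion binding five Gal4 sites before minimal TATA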); conditions: HeLa Gal4-ERK5 transactivation, 18 h, at 5 µM, stronger effect = higher value
Chain of Mitogen-activated protein kinase 7 (Homo sapiens) (Q13164 whole entry, looked up, the tested form may be a part): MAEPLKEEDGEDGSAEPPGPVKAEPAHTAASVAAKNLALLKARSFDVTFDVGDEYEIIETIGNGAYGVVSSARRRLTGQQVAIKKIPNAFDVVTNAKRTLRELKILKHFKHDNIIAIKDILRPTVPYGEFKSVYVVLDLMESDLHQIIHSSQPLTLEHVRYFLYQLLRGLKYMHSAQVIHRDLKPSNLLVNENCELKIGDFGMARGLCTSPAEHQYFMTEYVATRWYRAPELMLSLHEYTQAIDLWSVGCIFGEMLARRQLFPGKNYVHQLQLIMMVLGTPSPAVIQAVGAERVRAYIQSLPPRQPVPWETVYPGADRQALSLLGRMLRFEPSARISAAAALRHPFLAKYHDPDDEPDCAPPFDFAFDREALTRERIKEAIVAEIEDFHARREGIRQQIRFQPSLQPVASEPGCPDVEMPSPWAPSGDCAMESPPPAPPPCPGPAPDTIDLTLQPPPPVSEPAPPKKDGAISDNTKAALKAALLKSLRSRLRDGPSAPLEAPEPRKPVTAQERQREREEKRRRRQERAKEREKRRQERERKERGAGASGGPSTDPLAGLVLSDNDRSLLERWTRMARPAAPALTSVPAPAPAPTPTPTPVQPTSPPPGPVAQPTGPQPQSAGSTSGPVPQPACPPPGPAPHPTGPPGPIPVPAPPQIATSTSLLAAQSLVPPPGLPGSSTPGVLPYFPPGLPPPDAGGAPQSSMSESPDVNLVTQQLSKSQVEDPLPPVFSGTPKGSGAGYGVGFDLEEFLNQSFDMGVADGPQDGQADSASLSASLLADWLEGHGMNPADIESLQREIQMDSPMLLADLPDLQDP

[18] = galactose survival enhancers in mitochondrial complex I cybrids – cell-based, galactose medium, ATP luminescence, primary screen (AID 1645843;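 active = z-score of at least 1.8 in each of two replicates, scored against plate mean and spread of sample wells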;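 note: positive z means more ATP and so rescue of galactose-driven cybrid death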); conditions: complex I mutant cybrid cells, 72 h, stronger effect = higher value
[19] = viability loss with induced miR-34 in A549 – imaging, A549 dox-inducible miR-34, nuclei and caspase counts, primary screen (AID 1347080;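 active = compounds whose cell count with miR-34 switched on is under 0.7 times the count with it off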); conditions: A549 miR-34 inducible, Hoechst nuclei count, 48 h
[20] = measured here: epithelial PC-3E GFP cell survival
[21] = measured here: mesenchymal TEM4-18 mCherry cell survival
[22] = MELAS cybrid survival, CellTiter-Glo 48 h, stronger effect = higher value
[23] = Rieske KO mouse fibroblast survival, CellTiter-Glo 72 h

Question: With `CCS(=O)(=O)C(C)(C)S(=O)(=O)CC` as the compound, how does the nuclear beta-catenin stimulation ([1]; at 10 µM) read?
Answer: -0.7% (inactive)

Question: And the nuclear beta-catenin stimulation ([1]; stimulation, at 2 µM)?
Answer: 1.4%

Question: What about the insulin secretion stimulation [2] of the same compound?
Answer: -0.1% (inactive)

Question: And the viability decrease [3]?
Answer: 2.1% (inactive)

Question: And the tube area decrease [4]?
Answer: -6.6% (inactive)

Question: And the GLP1 secretion stimulation [5]?
Answer: -1.4% (inactive)

Question: What about the inhibition of viability [6] of the same compound?
Answer: -17.9% (inactive)

Question: And the viability decrease (inhibition) [7]?
Answer: -3.1% (inactive)

Question: What about the viability decrease (inhibition) [8] of the same compound?
Answer: -0.85% (inactive)

Question: Which score [9] does the source give for `CCC1(c2ccc(N)cc2)CCC(=O)NC1=O` (stereo not given) here?
Answer: 1.07

Question: And the cytochrome c release ratio [10]?
Answer: 0.66

Question: And the inhibition of aggregation [11]?
Answer: -9.29%

Question: And the nuclear beta-catenin stimulation ([1]; at 10 µM)?
Answer: -0.3% (inactive)

Question: What about the nuclear beta-catenin stimulation ([1]; stimulation, at 2 µM) of the same compound?
Answer: -0.3%

Question: And the insulin secretion stimulation [2]?
Answer: -2.7% (inactive)

Question: What about the viability decrease [3] of the same compound?
Answer: -4.4% (inactive)

Question: And the tube area decrease [4]?
Answer: 14.2% (inactive)

Question: And the GLP1 secretion stimulation [5]?
Answer: 4.2% (inactive)

Question: And the inhibition of viability [6]?
Answer: -0.6% (inactive)

Question: And the viability decrease (inhibition) [7]?
Answer: 45.3% (inactive)

Question: What about the viability decrease (inhibition) [8] of the same compound?
Answer: 10% (inactive)

Question: And the inhibition [12]?
Answer: 13.3% (inactive)

Question: What about the red/green cell ratio (normalised) [13] of the same compound?
Answer: 0.89 (inactive)

Question: What about the normalised cell number [13, 20] of the same compound?
Answer: 1.36

Question: What about the normalised cell number [13, 21] of the same compound?
Answer: 1.2

Question: What about the activity remaining [14] of the same compound?
Answer: 112% (inactive)

Question: And the z-score [15, 22]?
Answer: -0.397 (inactive) and 0.19 (inactive) and 0.162 (inactive)

Question: What about the z-score [15, 23] of the same compound?
Answer: -0.0248 and -0.0255 and -0.773

Question: What about the remaining NAD [16] of the same compound?
Answer: 10 nM (inactive)

Question: And the luciferase signal [17]?
Answer: 56 AU (inactive)

Question: What about the z-score [18] of the same compound?
Answer: 0.24 (inactive) and 0.82 (inactive) and 0.775 (inactive)

Question: With `CN(C)[C@@H]1C(=O)C(C(N)=O)=C(O)[C@@]2(O)C(=O)C3=C(O)c4c(O)cccc4[C@@](C)(O)[C@H]3[C@H](O)[C@@H]12` as the compound, how does the score [9] read?
Answer: 0.9

Question: And the cytochrome c release ratio [10]?
Answer: 0.99

Question: What about the inhibition of aggregation [11] of the same compound?
Answer: 39.4%

Question: And the nuclear beta-catenin stimulation ([1]; at 10 µM)?
Answer: -2.3% (inactive)

Question: And the nuclear beta-catenin stimulation ([1]; stimulation, at 2 µM)?
Answer: 0.1%

Question: And the insulin secretion stimulation [2]?
Answer: 1.4% (inactive)

Question: And the viability decrease [3]?
Answer: 38.4% (inactive)

Question: What about the tube area decrease [4] of the same compound?
Answer: 11.7% (inactive)

Question: And the GLP1 secretion stimulation [5]?
Answer: -2.9% (inactive)

Question: What about the inhibition of viability [6] of the same compound?
Answer: 31.6% (inactive)

Question: And the viability decrease (inhibition) [7]?
Answer: 62.8% (active)

Question: And the viability decrease (inhibition) [8]?
Answer: 14.3% (inactive)

Question: And the inhibition [12]?
Answer: -7.39% (inactive)

Question: And the red/green cell ratio (normalised) [13]?
Answer: 0.97 (inactive)

Question: And the normalised cell number [13, 20]?
Answer: 1.02

Question: What about the normalised cell number [13, 21] of the same compound?
Answer: 0.99

Question: And the activity remaining [14]?
Answer: 109% (inactive)

Question: And the fold change ([19]; stronger effect = lower value)?
Answer: 0.977 (inactive) and 0.919 (inactive) and 0.901 (inactive)

Question: And the fold change ([19]; measured here: relative caspase fold change +Dox/-Dox)?
Answer: 0.839 and 0.936 and 1.89

Question: What about the cell count ([19]; measured here: total cells with miR-34 induction, stronger effect = lower value) of the same compound?
Answer: 8720 and 8430 and 10800

Question: What about the cell count ([19]; measured here: total cells without miR-34 induction) of the same compound?
Answer: 8930 and 9170 and 12000

Question: What about the z-score [15, 22] of the same compound?
Answer: -3.76 (inactive)

Question: And the z-score [15, 23]?
Answer: -2.32

Question: And the remaining NAD [16]?
Answer: 10 nM (inactive)

Question: And the luciferase signal [17]?
Answer: 92 AU (inactive)

Question: What about the z-score [18] of the same compound?
Answer: -1.4 (inactive)

Question: For `O=c1[nH]c2ccccc2n1C1CCNCC1`, which nuclear beta-catenin stimulation ([1]; at 10 µM) is on record?
Answer: 0.8% (inactive)

Question: And the nuclear beta-catenin stimulation ([1]; stimulation, at 2 µM)?
Answer: -0.9%

Question: What about the insulin secretion stimulation [2] of the same compound?
Answer: -0.9% (inactive)

Question: And the viability decrease [3]?
Answer: -5% (inactive)

Question: What about the tube area decrease [4] of the same compound?
Answer: -5.4% (inactive)

Question: What about the GLP1 secretion stimulation [5] of the same compound?
Answer: 1.9% (inactive)

Question: And the inhibition of viability [6]?
Answer: -8.2% (inactive)

Question: What about the viability decrease (inhibition) [7] of the same compound?
Answer: -13.1% (inactive)

Question: And the viability decrease (inhibition) [8]?
Answer: 7.3% (inactive)

Question: With `Oc1ccc([C@H]2CNCc3c2ccc(O)c3O)cc1O` as the compound, how does the nuclear beta-catenin stimulation ([1]; at 10 µM) read?
Answer: 0.8% (inactive)

Question: What about the nuclear beta-catenin stimulation ([1]; stimulation, at 2 µM) of the same compound?
Answer: 0.2%

Question: What about the insulin secretion stimulation [2] of the same compound?
Answer: 3.5% (inactive)

Question: What about the viability decrease [3] of the same compound?
Answer: 86.5% (active)

Question: And the tube area decrease [4]?
Answer: 13.1% (inactive)

Question: What about the GLP1 secretion stimulation [5] of the same compound?
Answer: 23.9% (active)

Question: What about the inhibition of viability [6] of the same compound?
Answer: 57.5% (active)

Question: And the viability decrease (inhibition) [7]?
Answer: 60.8% (active)

Question: What about the viability decrease (inhibition) [8] of the same compound?
Answer: 38.4% (inactive)
